# Test results from PMC7862700, “An all-to-all approach to the identification of sequence-specific readers for epigenetic DNA modifications on cytosine”.
# How the values were obtained:
# Assay in all cases: DAPPL (digital affinity profiling via proximity ligation, sequencing); 10 mM Tris-HCl pH 7.5, 50 mM NaCl, 1 mM DTT, 4% glycerol, room temperature, 30 min; GST-TFs on glutathione beads, 16-mer random dsDNA library, 0.1% formaldehyde crosslink after washing; high values mean tight binding
# Settings in all cases: protein: recombinant; tags: N-terminal GST; dsDNA, one strand shown
# ERF = target: T1, ERF (Homo sapiens, UniProt P50548 1-548)
# T1 sequence: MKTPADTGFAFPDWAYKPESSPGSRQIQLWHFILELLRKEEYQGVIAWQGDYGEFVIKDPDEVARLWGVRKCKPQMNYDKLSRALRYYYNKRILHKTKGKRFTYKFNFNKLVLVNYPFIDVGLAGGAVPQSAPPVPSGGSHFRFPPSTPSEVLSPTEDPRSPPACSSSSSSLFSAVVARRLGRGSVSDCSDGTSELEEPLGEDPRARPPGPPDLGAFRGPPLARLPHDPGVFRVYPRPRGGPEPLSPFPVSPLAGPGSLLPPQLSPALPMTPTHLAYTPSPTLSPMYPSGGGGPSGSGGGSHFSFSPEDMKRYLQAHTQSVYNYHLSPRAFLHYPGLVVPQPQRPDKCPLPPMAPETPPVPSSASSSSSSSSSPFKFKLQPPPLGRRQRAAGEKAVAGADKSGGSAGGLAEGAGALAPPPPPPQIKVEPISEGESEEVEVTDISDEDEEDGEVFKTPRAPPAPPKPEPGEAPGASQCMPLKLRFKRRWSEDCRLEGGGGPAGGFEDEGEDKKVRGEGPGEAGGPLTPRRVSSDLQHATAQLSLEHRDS
# Summary of the method: (§1)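 GST fusions of human transcription factors were expressed in yeast and captured with glutathione beads. Once given DNA barcodes and pooled alongside a tag-only sample, they were incubated for 30 min at room temperature with 200 nmole of a random double-stranded 16-mer DNA library in Tris/NaCl/DTT/glycerol buffer, then washed, crosslinked (0.1% formaldehyde), proximity-ligated, PCR-amplified and sequenced on an Illumina NextSeq500. The binding signal of each hexamer is its read frequency for a factor divided by its frequency for the tag-only sample.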
# ETV3L = target: T2, ETV3L (Homo sapiens, UniProt Q6ZN32 1-361)
# T2 sequence: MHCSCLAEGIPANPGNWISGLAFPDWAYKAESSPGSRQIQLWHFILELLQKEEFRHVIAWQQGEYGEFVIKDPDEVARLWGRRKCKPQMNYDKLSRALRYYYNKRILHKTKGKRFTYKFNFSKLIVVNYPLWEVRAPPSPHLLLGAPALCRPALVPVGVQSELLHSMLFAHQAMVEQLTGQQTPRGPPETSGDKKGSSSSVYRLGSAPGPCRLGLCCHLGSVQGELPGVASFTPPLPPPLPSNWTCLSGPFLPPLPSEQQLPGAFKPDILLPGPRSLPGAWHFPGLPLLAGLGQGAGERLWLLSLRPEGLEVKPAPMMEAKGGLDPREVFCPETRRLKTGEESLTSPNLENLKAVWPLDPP
# Summary of the method: as §1
# ETS2 = target: T3, ETS2 (Homo sapiens, UniProt P15036 1-469)
# T3 sequence: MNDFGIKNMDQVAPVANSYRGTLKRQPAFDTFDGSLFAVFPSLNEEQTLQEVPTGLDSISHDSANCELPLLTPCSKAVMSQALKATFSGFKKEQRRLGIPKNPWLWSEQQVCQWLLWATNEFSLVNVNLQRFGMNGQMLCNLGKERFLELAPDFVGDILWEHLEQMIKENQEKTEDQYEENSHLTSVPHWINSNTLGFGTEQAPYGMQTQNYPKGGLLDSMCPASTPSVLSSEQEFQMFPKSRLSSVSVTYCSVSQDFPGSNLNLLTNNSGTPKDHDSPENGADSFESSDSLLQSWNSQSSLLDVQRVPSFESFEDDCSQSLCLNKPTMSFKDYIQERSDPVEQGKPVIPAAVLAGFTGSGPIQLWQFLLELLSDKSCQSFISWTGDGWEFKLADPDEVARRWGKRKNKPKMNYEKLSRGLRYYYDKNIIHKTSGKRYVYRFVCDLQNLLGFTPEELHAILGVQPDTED
# Summary of the method: as §1
# SPDEF = target: T4, SPDEF (Homo sapiens, UniProt O95238 1-335)
# T4 sequence: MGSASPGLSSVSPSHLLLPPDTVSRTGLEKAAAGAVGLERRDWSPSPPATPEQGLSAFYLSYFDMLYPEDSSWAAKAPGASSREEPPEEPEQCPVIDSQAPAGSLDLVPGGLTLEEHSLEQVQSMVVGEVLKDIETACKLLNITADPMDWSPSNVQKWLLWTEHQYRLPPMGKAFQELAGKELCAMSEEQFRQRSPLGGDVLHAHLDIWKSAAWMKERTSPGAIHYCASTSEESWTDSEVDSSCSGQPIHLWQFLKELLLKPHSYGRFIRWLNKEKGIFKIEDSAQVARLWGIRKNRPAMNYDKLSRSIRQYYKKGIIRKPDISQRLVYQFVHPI
# Summary of the method: as §1
# ETV7 = target: T5, ETV7 (Homo sapiens, UniProt Q9Y603 1-341)
# T5 sequence: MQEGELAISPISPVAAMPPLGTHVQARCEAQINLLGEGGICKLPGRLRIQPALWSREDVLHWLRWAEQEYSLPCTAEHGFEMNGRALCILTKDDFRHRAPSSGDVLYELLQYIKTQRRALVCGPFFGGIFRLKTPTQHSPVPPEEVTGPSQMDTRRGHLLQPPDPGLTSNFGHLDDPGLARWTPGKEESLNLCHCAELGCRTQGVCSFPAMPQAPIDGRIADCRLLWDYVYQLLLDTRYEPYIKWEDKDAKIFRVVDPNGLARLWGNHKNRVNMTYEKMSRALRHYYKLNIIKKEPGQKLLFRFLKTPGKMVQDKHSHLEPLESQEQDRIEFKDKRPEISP
# Summary of the method: as §1
# ELF5 = target: T6, ELF5 (Homo sapiens, UniProt Q9UKW6-2 1-255)
# T6 sequence: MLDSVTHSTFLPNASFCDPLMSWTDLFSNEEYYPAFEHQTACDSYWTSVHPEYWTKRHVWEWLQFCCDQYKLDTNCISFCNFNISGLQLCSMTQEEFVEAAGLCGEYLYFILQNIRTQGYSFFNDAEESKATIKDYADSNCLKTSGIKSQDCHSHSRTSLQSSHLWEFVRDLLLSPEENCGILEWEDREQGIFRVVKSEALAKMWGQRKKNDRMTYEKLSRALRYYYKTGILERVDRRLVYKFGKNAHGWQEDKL
# Summary of the method: as §1
# ETV3 = target: T7, ETV3 (Homo sapiens, UniProt P41162-2 1-143)
# T7 sequence: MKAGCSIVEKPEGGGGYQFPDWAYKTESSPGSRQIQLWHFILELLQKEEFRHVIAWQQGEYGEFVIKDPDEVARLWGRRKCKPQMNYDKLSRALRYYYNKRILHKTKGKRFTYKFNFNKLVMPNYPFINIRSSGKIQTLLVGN
# Summary of the method: as §1
# ETV6 = ETV6 (Homo sapiens, UniProt P41212 1-452)
# Sequence of ETV6 (P41212 whole entry): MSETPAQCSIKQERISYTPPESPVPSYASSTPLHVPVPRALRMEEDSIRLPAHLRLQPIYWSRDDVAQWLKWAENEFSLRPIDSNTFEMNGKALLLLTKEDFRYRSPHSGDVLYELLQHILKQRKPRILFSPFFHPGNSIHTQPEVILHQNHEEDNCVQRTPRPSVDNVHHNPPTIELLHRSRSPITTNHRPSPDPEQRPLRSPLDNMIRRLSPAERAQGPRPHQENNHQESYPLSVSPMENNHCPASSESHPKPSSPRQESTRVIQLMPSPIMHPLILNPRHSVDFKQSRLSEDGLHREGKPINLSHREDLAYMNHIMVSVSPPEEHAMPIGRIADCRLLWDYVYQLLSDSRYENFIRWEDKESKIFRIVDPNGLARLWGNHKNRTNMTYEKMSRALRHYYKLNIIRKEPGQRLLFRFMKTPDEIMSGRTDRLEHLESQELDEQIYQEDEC
# Summary of the method: as §1
Sequence,binding signal (ERF),binding signal (ETV3L),binding signal (ETS2),binding signal (SPDEF),binding signal (ETV7),binding signal (ELF5),binding signal (ETV3),binding signal (ETV6)
CTCATT,"1.35 fold enrichment (6-mer frequency, TF over GST control)","1.47 fold enrichment (6-mer frequency, TF over GST control)","1.49 fold enrichment (6-mer frequency, TF over GST control)","1.33 fold enrichment (6-mer frequency, TF over GST control)","1.29 fold enrichment (6-mer frequency, TF over GST control)","1.5 fold enrichment (6-mer frequency, TF over GST control)","1.39 fold enrichment (6-mer frequency, TF over GST control)","1.45 fold enrichment (6-mer frequency, TF over GST control)"
GGTATT,"1.2 fold enrichment (6-mer frequency, TF over GST control)","1.18 fold enrichment (6-mer frequency, TF over GST control)","1.2 fold enrichment (6-mer frequency, TF over GST control)","1.27 fold enrichment (6-mer frequency, TF over GST control)","1.24 fold enrichment (6-mer frequency, TF over GST control)","1.16 fold enrichment (6-mer frequency, TF over GST control)","1.12 fold enrichment (6-mer frequency, TF over GST control)","1.24 fold enrichment (6-mer frequency, TF over GST control)"
TTACGG,"1.36 fold enrichment (6-mer frequency, TF over GST control)","1.22 fold enrichment (6-mer frequency, TF over GST control)","1.43 fold enrichment (6-mer frequency, TF over GST control)","1.32 fold enrichment (6-mer frequency, TF over GST control)","1.16 fold enrichment (6-mer frequency, TF over GST control)","1.32 fold enrichment (6-mer frequency, TF over GST control)","1.17 fold enrichment (6-mer frequency, TF over GST control)","1.26 fold enrichment (6-mer frequency, TF over GST control)"
CATTCC,"1.22 fold enrichment (6-mer frequency, TF over GST control)","1.28 fold enrichment (6-mer frequency, TF over GST control)","1.28 fold enrichment (6-mer frequency, TF over GST control)","1.29 fold enrichment (6-mer frequency, TF over GST control)","1.19 fold enrichment (6-mer frequency, TF over GST control)","1.28 fold enrichment (6-mer frequency, TF over GST control)","1.27 fold enrichment (6-mer frequency, TF over GST control)","1.3 fold enrichment (6-mer frequency, TF over GST control)"
TTTGTA,"1.63 fold enrichment (6-mer frequency, TF over GST control)","1.69 fold enrichment (6-mer frequency, TF over GST control)","1.52 fold enrichment (6-mer frequency, TF over GST control)","1.6 fold enrichment (6-mer frequency, TF over GST control)","1.53 fold enrichment (6-mer frequency, TF over GST control)","1.46 fold enrichment (6-mer frequency, TF over GST control)","1.63 fold enrichment (6-mer frequency, TF over GST control)","1.54 fold enrichment (6-mer frequency, TF over GST control)"
GGTCTC,"2.29 fold enrichment (6-mer frequency, TF over GST control)","2.36 fold enrichment (6-mer frequency, TF over GST control)","2.55 fold enrichment (6-mer frequency, TF over GST control)","1.93 fold enrichment (6-mer frequency, TF over GST control)","2.04 fold enrichment (6-mer frequency, TF over GST control)","2.18 fold enrichment (6-mer frequency, TF over GST control)","2.64 fold enrichment (6-mer frequency, TF over GST control)","1.99 fold enrichment (6-mer frequency, TF over GST control)"
TCACGC,"1.26 fold enrichment (6-mer frequency, TF over GST control)","1.2 fold enrichment (6-mer frequency, TF over GST control)","1.11 fold enrichment (6-mer frequency, TF over GST control)","1.12 fold enrichment (6-mer frequency, TF over GST control)","1.16 fold enrichment (6-mer frequency, TF over GST control)","1.15 fold enrichment (6-mer frequency, TF over GST control)","1.07 fold enrichment (6-mer frequency, TF over GST control)","1.15 fold enrichment (6-mer frequency, TF over GST control)"
